In the library only some 19% were active in any assay of this set; here they are far more common.
IL-1B inflam inh – qHTS for Inhibitors of Inflammasome Signaling: IL-1-beta AlphaLISA Primary Screen | activity change, % at 57.5 µM | AID 743279, 2014 | THP-1 LPS/ATP IL-1B secretion, AlphaLISA, 16 h; active compounds read low | hit rate 4.7% among 360,000; in the data active = activity change below about -50%; inconclusive = mostly about -30% to -49%
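Secreted IL-1B measured by AlphaLISA bead assay after 16 h compound exposure of THP-1 cells; compounds (final up to 57.5 uM) added 1 h before LPS (250 ng/mL) and ATP (1.25 mM) stimulation; lower signal means less secretion.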
HT1080 IDH1KD tx – qHTS for induction of synthetic lethality in tumor cells producing 2HG: qHTS for the HT-1080-IDH1KD cell line; HT-1080 IDH1 knockdown viability, ATP luminescence, 48 h; hit rate 2% among 360,000; Potency, µM (top dose mostly 46.1 µM), actives largely listed as cytotoxic; AID 686971, 2013
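Knockdown cells (IDH1KD HT-1080) received compounds 2 h after plating at 750 cells/well and were kept 48 h at 37 °C in 5% FBS RPMI. A CellTiter-Glo luminescence read gave % activity for curve fitting.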
DT40 TDP1 no CPT – qHTS for Inhibitors of human tyrosyl-DNA phosphodiesterase 1 (TDP1): qHTS in cells in absence of CPT. DT40 Tdp1-/- hTDP1 cells, no CPT, ATP luminescence, 48 h. Potency, µM (series often up to 46.2 µM), hits mostly inhibitors. hit rate 15% among 420,000; note: nearly all actives have a fitted effect of over 55% in size
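Readout: luminescence from CellTiter-Glo after 30 min in the dark at RT. Cells: DT40 Tdp1-/- with stable hTDP1, 400/well. Exposure: compounds alone, ≥48 hr, 37 °C.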
HT1080NT lethal – qHTS for induction of synthetic lethality in tumor cells producing 2HG: qHTS for the HT-1080-NT fibrosarcoma cell line. HT-1080-NT fibrosarcoma viability, CellTiter-Glo ATP luminescence, 48 h. Potency, µM (doses to about 46.1 µM), hits mostly cytotoxic. hit rate 1.6% among 360,000. AID 686970, 2013;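 note: NT is the 2HG producing partner of a matched IDH1 knockdown line; nearly all actives have a fitted effect of over 55% in size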
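Viability of the 2HG-overproducing fibrosarcoma line after 48 hours of compound exposure at 37 degrees C was determined by luminescence with CellTiter-Glo, and concentration-effect curves were then fitted and categorized.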
DT40 TDP1 CPT – qHTS for Inhibitors of human tyrosyl-DNA phosphodiesterase 1 (TDP1): qHTS in cells in presence of CPT; AID 686979, 2013; hit rate 12% among 420,000; Potency, µM (doses to about 46.2 µM), hits mostly inhibitors; chicken DT40 Tdp1-/-;hTDP1 cells + 20 nM CPT, ATP luminescence, 48 h; note: nearly all actives have a fitted effect of over 55% in size
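Cell growth measured by CellTiter-Glo luminescence after a minimum 48 h, 37 C compound exposure with 20 nM CPT in Tdp1-knockout DT40 cells stably expressing hTDP1, seeded 400/well; qHTS titration format.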
Hits are given with their value; i = inactive; ? = inconclusive; nt = no result given; [ ] = another dose, or the depositor's remark. Unless noted, calls come from the whole dose curve; as a rule, active = well fitted curve in the direction sought with a large enough effect; inconclusive = small, poorly fitted or top-dose-only effect, or another doubt; inactive = no such curve, though single readings can be large; an effect the other way counts as inactive or inconclusive.

SMILES	IL-1B inflam inh	HT1080 IDH1KD tx	DT40 TDP1 no CPT	HT1080NT lethal	DT40 TDP1 CPT
CCN(CC)c1nc(Nc2ccccc2)nc(Oc2ccc(C(=O)OC)cc2)n1	i	i	?	i	?
COc1ccc(CN2C(=O)CN(C3CCCCCC3)C(=O)C2c2ccc(OC)c(OC)c2)cc1 (centres undefined)	i	i	i	i	?
Cc1ccc(S(=O)(=O)Oc2ccc(/C=N/NC(=O)c3nn(C)cc3Cl)cc2)cc1	i	i	i	i	i
COc1ccc(Cl)cc1Nc1nc2ccc(C)cc2n2cnnc12	i	i	15µM	i	23µM
C=CCNC(=S)N/N=C/c1ccc(N(CC)Cc2ccccc2)cc1	i	?	18µM	i	21µM
COc1ccc(-c2nn3c(-c4ccc(F)cc4)nnc3s2)cc1	?	i	?	i	i
COc1cc(F)ccc1-c1csc(C(C)(O)c2ccccc2)n1 (centres undefined)	i	?	18µM	?	?
CS(=O)(=O)N1CCC(C(=O)Nc2cccc([N+](=O)[O-])c2)CC1	i	i	i	i	i
Cc1ccc2c(c1)C=CC(C)(C)S2=O (centres undefined)	i	i	i	i	i
COc1ccc(Cc2nnc(-c3cccc(C)c3)o2)cc1OC	i	i	?	i	?
CCOC(=O)c1c(CSc2ccccc2)oc2cc(Br)c(O)c(CN(C)C)c12	i	i	?	i	16µM
C[C@H](NC(=O)c1ccco1)C(=O)NNC(=O)c1ccc(F)cc1	i	i	i	i	?
CN(C)c1ccc(-c2cccc(C3CC=CC4C3C(=O)N(Cc3ccccc3)C4c3ccc(C(F)(F)F)cc3)c2)cc1 (centres undefined)	i	i	23.1µM	i	11.6µM
Cc1ccc(S(=O)(=O)NC(=O)COc2ccccc2C(N)=O)cc1	i	i	i	i	i
Fc1ccc(-c2cc(-c3nc(-c4ccccc4)no3)[nH]n2)cc1	nt	nt	i	nt	i
CCN(c1ccccc1)S(=O)(=O)c1ccc(C(=O)Nc2nnc(-c3ccco3)o2)cc1	i	?	18.4µM	?	?
Cc1nc(N)sc1N=Nc1ccc(Br)cc1	i	?	i	?	i
Cc1cc(C)cc(C(=O)Nc2nc3ccccc3[nH]2)c1	i	i	23.1µM	i	?
CC1Oc2cc3oc4c(O)c5c(cc4c(=O)c3c(O)c2C1(C)C)C=CC(C)(C)O5 (centres undefined)	i	i	21µM	i	?
COC(=O)c1ccc2nc(C)cc(Nc3ccc(O)cc3)c2c1	nt	nt	14.6µM	nt	20.6µM
COc1ccc(N=C2NN=C(c3c(C)[nH]c4ccccc34)CS2)cc1	?	?	23µM	?	?
CCOc1cc(CNCCSc2nnnn2C)cc(Cl)c1OCc1ccc(Cl)cc1	nt	nt	13µM	nt	13µM
CN(C)c1ccc(C(=O)Nc2sc(Nc3ccccc3)nc2C(N)=O)cc1	nt	nt	7.3µM	nt	?
CC1=C(C(=O)N2CCCCCC2)CC(CC(=O)NCCc2ccccn2)C(=O)N1Cc1ccc(F)cc1 (centres undefined)	i	i	?	i	i
COc1ccc(C2c3ccc(O)cc3Oc3ncn4nc(-c5ccco5)nc4c32)cc1OC (centres undefined)	i	18.4µM	?	?	16.4µM
SMILES	IL-1B inflam inh	HT1080 IDH1KD tx	DT40 TDP1 no CPT	HT1080NT lethal	DT40 TDP1 CPT
CCC(C)C(NC(=O)/C(=C\c1ccccc1)NC(=O)c1ccc(OC)cc1)C(=O)O (centres undefined)	i	i	i	i	i
CN(C)C(=O)c1ccc(-c2ccc3ncnc(NCCN4CCOCC4)c3c2)cc1	nt	nt	i	nt	i
CCC/C=C1/CCCOC(C(=O)NCc2ccc(C)o2)(C(F)(F)F)C1 (centres undefined)	-62.7	i	10.3µM	?	7.31µM
CCC(C(=O)Nc1cc(-c2nc3cccnc3s2)ccc1C)c1ccccc1 (centres undefined)	nt	nt	20.6µM	nt	?
Cc1ccc(CNC(=O)c2ccc(N3CCCC3=O)cc2)cc1	i	i	i	i	i
O=C(C1CCCCC1)N1C[C@H](n2cc(-c3ccc(F)cc3)nn2)[C@@H](O)C[C@@H]1c1ccc(Cl)cc1	-56	?	16µM	?	?
Cc1c(NC(=S)Nc2cccc(Cl)c2)c(=O)n(-c2ccccc2)n1C	i	i	i	i	i
Cc1cccc(CNc2ncnc3[nH]ncc23)c1	i	i	?	i	?
C=CC(=O)Nc1cccc(N(C)c2ccnc(Nc3ccc(N4CCN(C)CC4)cc3)n2)c1	-100	?	5.2µM	i	?
O=C(NCc1ccc2c(c1)OCO2)C1CCN(S(=O)(=O)c2ccc(Br)s2)CC1	i	i	21µM	i	i
CC(OC(=O)c1cccc([N+](=O)[O-])c1)C(=O)N1CCc2ccccc21 (centres undefined)	i	i	?	i	?
COc1ccc(OC)c(/C=N/Nc2nncn2/N=C/c2cc(OC)ccc2OC)c1	?	15µM	7.3µM	?	8.2µM
COc1ccccc1OCc1ccc(C(=O)Nc2ccncc2)o1	i	?	21µM	i	?
CCOc1ccccc1OCCCC(=O)N1CCN(S(=O)(=O)c2ccccc2C#N)CC1	i	i	?	i	i
CCOC(=O)C1=C(CC)Nc2ccccc2N=C1NC(=O)c1ccc(S(=O)(=O)N(C)C)cc1	i	?	5.8µM	i	7.3µM
CNC(=O)c1[nH]cnc1C(=O)N[C@@H](Cc1ccccc1)C(=O)OCc1ccccc1	i	i	?	i	15µM
Cc1nn(C(C)C(=O)N2CCCCC2)c(=O)c2c1sc1ccccc12 (centres undefined)	i	i	21µM	i	?
CN=c1scc(-c2ccccc2F)n1/N=C/c1ccc[nH]1	?	?	?	?	i
O=C(NN1CCOCC1)c1cc(S(=O)(=O)Nc2cccc(C(F)(F)F)c2)ccc1Cl	i	i	i	i	i
CCN(CC)S(=O)(=O)c1ccc(N2CCCCC2)c(NC(=O)/C(C#N)=C/c2ccc(OC)cc2)c1	i	i	16.4µM	i	?
CCn1c(C)nc2cc(C(=O)N/N=C/c3ccc(O)c(O)c3O)ccc21	i	i	?	i	25.9µM
C=C1C(=O)[C@]23C[C@H]1CCC2[C@]1(C)C(=O)CC[C@@](C)(C(=O)O)C1C[C@@H]3O (some centres undefined)	-109	8.2µM	3.7µM	6.5µM	2.9µM
Cc1oc(-c2ccc(Cl)cc2)nc1CN1CCC(C(=O)NCC2CCCO2)CC1 (centres undefined)	?	i	i	i	i
Cc1ccc(CN2C[C@H](Sc3ccccn3)C[C@H]2C(=O)Nc2ccc3sc(C)nc3c2)cc1	nt	nt	i	nt	i[9.04 µM]
CCN(CC(=O)Nc1ccccc1C(F)(F)F)C(=O)C1CC(=O)N(Cc2ccccc2)C1 (centres undefined)	i	i	i	i	i

Screening data from PubChem BioAssay.
